Columns and labels:
Assay in all cases: PBM binding z-score (relative to random genomic background probes); higher = stronger binding; sequences stand for … in GC…GCGATTGACAGCGTAGAATGAAGG
[1] = system: FXR:RXRa (NR concentration 270 nM, RXRa partner concentration 90 nM)
In short: (§1)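 Ligand-free nuclear receptor dimers were applied to custom Agilent 4×180K protein-binding microarrays whose double-stranded probes carried direct-repeat seeds, single-nucleotide variants, half-site ablations and random human genomic background sequences in 34-nt variable regions. Incubation lasted 1 h. Binding z-scores were computed against the random background probes from regression-normalized fluorescence.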

[2] = system: LXRa:RXRa (NR concentration 270 nM, RXRa partner concentration 90 nM)
In short: as §1

[3] = system: LXRa homodimer (NR concentration 270 nM)
In short: as §1

[4] = system: LXRb:RXRa (NR concentration 270 nM, RXRa partner concentration 90 nM)
In short: as §1

[5] = system: LXRb homodimer (NR concentration 270 nM)
In short: as §1

[6] = system: PPARa:RXRa (NR concentration 270 nM, RXRa partner concentration 90 nM)
In short: as §1

[7] = system: PPARg:RXRa (NR concentration 180 nM, RXRa partner concentration 90 nM)
In short: as §1

[8] = system: PPARg:RXRa 270nM:90nM, anti-RXR (NR concentration 270 nM, RXRa partner concentration 90 nM)
In short: as §1

[9] = system: PPARg:RXRa 30nM:10nM, anti-RXR (NR concentration 30 nM, RXRa partner concentration 10 nM)
In short: as §1

[10] = system: PPARg:RXRa 90nM:30nM, anti-RXR (NR concentration 90 nM, RXRa partner concentration 30 nM)
In short: as §1

Sequence | PBM binding z-score [1] | PBM binding z-score [2] | PBM binding z-score [3] | PBM binding z-score [4] | PBM binding z-score [5] | PBM binding z-score [6] | PBM binding z-score [7] | PBM binding z-score [8] | PBM binding z-score [9] | PBM binding z-score [10]
AGTGAAAGTTCATCTAGGTAACGTAAGATATGCT | 5.95 | 5.92 | 5.06 | 3.56 | 1.86 | 4.52 | 5.39 | 5.5 | 2.65 | 4.84
ATATGTAGGTTAAGGCTCATTCAGGTTGGTTCGC | 0.549 | 0.861 | 0.334 | 0.683 | 0.0062 | 3.43 | 5.54 | 5.46 | 2.91 | 5.15
CCGACTTGGGCAGAAAGGTTACCATACCATCCGG | 0.0234 | 0.228 | -0.275 | 0.646 | -1.09 | 1.44 | 1.06 | 1.64 | 0.23 | 0.892
TCTCGGAGGACACGATGGTCAGAGCTTTCCAGAG | 0.101 | -0.284 | -0.822 | -0.381 | -1.39 | -0.0198 | -0.18 | 0.7 | 1.73 | 1.07
CCTACTGGGCCGTCAGGTCATTGATATCAACGTT | 1.31 | 0.772 | 0.809 | 1.21 | -0.585 | 1.71 | 0.704 | 1.92 | 0.179 | 1.15
AGTCAAAGTTCACCAGGTAACGTAAGATTCAGCT | 6.31 | 5.59 | 3.52 | 3.85 | 1.05 | 5.19 | 6.96 | 6.68 | 3.83 | 6.1
TCTCGGAGGACACGAATGTCAGAGCTTTCCAGAG | 0.579 | -0.0398 | -0.547 | -0.175 | -0.958 | 0.22 | -0.0172 | 0.69 | 1.96 | 1.29
ATCGAAAGATCGACGAGGTGAGTATACACCGTTT | -0.0851 | -0.16 | -0.368 | -0.346 | -0.329 | 0.0246 | 0.902 | -0.253 | 0.289 | 0.00942
CAAACTAGGTCACAGAGGTCAAATTCCGTGCGTA | 7.61 | 6.88 | 8.33 | 6.71 | 3.6 | 6.59 | 10.5 | 8.65 | 7.13 | 8.61
CATACGGGGTCAGCTAGGCCAGAGTAGGGACGGC | 7.18 | 5.6 | 0.0211 | 4.81 | 1.12 | 6.17 | 7.29 | 6.63 | 3.71 | 5.39
AGAACGAGTGCAATGAGTTGATAGCACGGGTGGC | -0.597 | -0.443 | -0.783 | -0.585 | -1.04 | -0.17 | 0.712 | -0.327 | -0.239 | -0.508
ATATGTAGGTTAAGGGTAATTCAGGTTGGTTCGC | 1.39 | 2.14 | 1.04 | 1.72 | 0.767 | 4.6 | 8.65 | 7.77 | 8.77 | 8.33
AGAACGAGGGCACGGTGAGTTGATAGCAGAGTAG | 1.12 | 0.775 | -0.352 | 0.306 | -0.638 | 2.61 | 2.7 | 2.19 | 0.933 | 1.2
CCTCGGGGGACAGAAGGTCAGAGCTGTCCGCTTT | 2.39 | 3.78 | 0.464 | 3.58 | 2.95 | 3.5 | 0.517 | 2.66 | 0.439 | 1.51
TCTAGTTGGTCACGGAGGTCATACACGACGGGTA | 3.53 | 3.79 | 3.37 | 3.52 | 0.955 | 3.92 | 3.08 | 3.93 | 3.65 | 3.86
CGTCTAAGGTCAGAGAGGTCAGTGAATGCCGAGT | 6.73 | 5.75 | 3.47 | 5.03 | 0.521 | 5.48 | 4.02 | 5.03 | 1.38 | 3.5
ACTCACGGGTCAACGAGGTTATAGCACGCGTATA | 6.65 | 4.67 | 0.969 | 4.03 | 0.564 | 5.34 | 4.39 | 4.55 | 1.72 | 3.08
TCTGCTAGGTCAGTTGGTCAGCCAACGAGCTGCC | 0.772 | 0.762 | -0.677 | 0.196 | -0.0137 | 1.52 | 0.643 | 1.9 | 1.52 | 1.51
ATCTCTAGGAAACAAGTTCAGTGAAAGAGAGGAC | 0.431 | 0.902 | 0.383 | 0.587 | 0.528 | 0.467 | 0.409 | 0.0222 | 0.37 | -0.00536

Sequence | PBM binding z-score [1] | PBM binding z-score [2] | PBM binding z-score [3] | PBM binding z-score [4] | PBM binding z-score [5] | PBM binding z-score [6] | PBM binding z-score [7] | PBM binding z-score [8] | PBM binding z-score [9] | PBM binding z-score [10]
CGAACTAGGTCATTGACAAGACAGTGAATAGTAA | 3.79 | 2.42 | 0.115 | 2.04 | -0.0491 | 4.5 | 7.38 | 6.17 | 3.72 | 5.54
CAAACTAGGTCACCGGAAGGTCAATGTCCGCATG | 5.97 | 5.52 | 3.83 | 4.64 | 1.09 | 6.05 | 9.44 | 7.81 | 5.6 | 7.57
ACTATTAGTCGACTTAGGGCAACCGATACGACGC | -0.365 | -0.211 | -0.355 | -0.374 | 0.47 | -0.446 | 0.825 | 0.138 | 0.0617 | 0.0451
TTACCAAGGTGAGCTCAGGTCGTTGATCCAACTC | 1.26 | 0.561 | -0.29 | 0.42 | -1.08 | 0.894 | -0.199 | 0.203 | -0.185 | -0.151
TAGCCTAGGTCATTCAGGGGCCAGTCTAGAAAGC | 4.72 | 3.65 | 0.514 | 2.84 | 0.819 | 3.29 | 1.75 | 2.25 | -0.0756 | 1.15
CCAGACAGCTGAAAGGTAACTCAGTCTGGTACGC | -0.259 | -0.27 | -0.368 | -0.00199 | -0.748 | 0.193 | 0.377 | -0.223 | -0.581 | -0.401
GATACAGGGTCAGCTAGAGGACAGAGTATGGAAA | 4.89 | 3.3 | -0.154 | 2.61 | -0.241 | 4.58 | 3.93 | 3.23 | 1.06 | 2.12
CCTACCAGGCCAGGGTCACTCAAGCATTTCGCTT | 2.09 | 1.56 | -0.206 | 2.18 | -0.678 | 2.88 | 0.899 | 1.61 | -0.554 | 0.539
GGAACGAGAGCATTCGAGTTGATAGCATGGCGAT | -0.374 | -1.05 | -0.97 | -1.11 | -1.55 | -0.713 | 0.37 | -0.536 | -0.607 | -0.728
CGAACTAGGTCATCCAGGACAGTAAATACATTGA | 4.22 | 2.79 | 0.899 | 2.36 | 0.21 | 4.68 | 7.87 | 6.33 | 3.68 | 5.68
CCGACTGGGGGAAAGGTTACCATACTCAGTACGA | 1.81 | 2.38 | 0.42 | 3.4 | 3.72 | 5.42 | 9.9 | 9.24 | 8.87 | 9.88
CCTACTGGGCCTCGAAAGGTCATTGATTCAGTGA | 3.05 | 3.94 | 4.13 | 3.74 | 0.187 | 4.05 | 1.44 | 2.98 | 0.556 | 1.97
ATCTCTAGGTAAGGCTCAGTTCAGTGAAGAACGC | 0.198 | 0.107 | 0.412 | 0.0703 | 0.35 | 0.125 | 0.0741 | 0.513 | 0.188 | 0.48
ATCGAAGGGTCGACGAGGTGAGTATACACCGTTT | 1.51 | 0.812 | -0.587 | 0.951 | -0.33 | 2.44 | 1.3 | 0.831 | 0.448 | 0.6
GCTTACGGGTCAAAGATTATAGCATGAATAGAAT | 5.74 | 3.66 | -0.0414 | 3.8 | 0.557 | 5.34 | 6.3 | 6.09 | 3.92 | 5.77
CCTTACGGGGCACTGACAGGTTATAGCATTTGGA | -0.345 | 0.0473 | -0.267 | 0.0491 | -0.831 | 0.455 | 0.465 | -0.156 | -0.0268 | -0.232
GGGACGAGGGCAAGTTGATAGCAGAGTTTGATGG | 1.19 | 0.762 | 0.0189 | 1.18 | 0.857 | 1.42 | 1.09 | 1.2 | 0.448 | 0.913
TTATCAAGGTGAGCTGAGGTCGTTGATCCAACTC | 1.87 | 1.22 | -0.0853 | 0.999 | -0.746 | 1.87 | 0.583 | 1.19 | 0.537 | 0.566
CCGACTGGGGCAGGGTTACCATAACGCACAGCCA | 0.198 | 0.487 | -0.443 | 0.866 | -0.609 | 1.41 | 1.77 | 1.98 | 0.254 | 1.44

From the supplement of paper PMC6555819
